Screening data (PubChem)
Shown is part of a subset that was picked to be rich in hits.
12-LOX inh: inhibitors of human 12S-lipoxygenase ALOX12; P18054; hit rate 1.1% among 580,000; Potency, µM (doses to about 108 µM), actives largely listed as inhibitors; AID 1671190; purified 12hLO, xylenol orange hydroperoxide absorbance
Target sequence (P18054 whole entry, looked up): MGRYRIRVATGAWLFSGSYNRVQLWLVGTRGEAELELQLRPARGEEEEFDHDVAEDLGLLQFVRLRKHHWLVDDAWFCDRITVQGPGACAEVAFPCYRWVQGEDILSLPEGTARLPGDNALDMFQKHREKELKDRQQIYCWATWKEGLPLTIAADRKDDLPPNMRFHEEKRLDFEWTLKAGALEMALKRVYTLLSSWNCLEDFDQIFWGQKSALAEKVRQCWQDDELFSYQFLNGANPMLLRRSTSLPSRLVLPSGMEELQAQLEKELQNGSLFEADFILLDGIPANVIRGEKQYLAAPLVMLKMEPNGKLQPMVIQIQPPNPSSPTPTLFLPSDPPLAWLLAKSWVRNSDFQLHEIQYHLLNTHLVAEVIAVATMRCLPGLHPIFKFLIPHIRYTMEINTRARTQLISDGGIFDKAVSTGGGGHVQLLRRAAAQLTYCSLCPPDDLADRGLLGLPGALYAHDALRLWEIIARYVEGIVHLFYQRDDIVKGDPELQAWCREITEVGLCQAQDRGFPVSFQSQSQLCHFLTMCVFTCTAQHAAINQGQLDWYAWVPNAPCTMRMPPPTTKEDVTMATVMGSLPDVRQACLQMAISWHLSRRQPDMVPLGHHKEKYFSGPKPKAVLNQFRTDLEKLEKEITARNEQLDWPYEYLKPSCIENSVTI
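Purified human 12hLO (150 nM final) in 25 mM Hepes, 0.01% Triton X-100, pH 7.0 was preincubated 15 min at room temperature with compound. Then 40 uM arachidonic acid was added, 30 min. Hydroperoxide was read by Fe-XO absorbance ratio 573/405 nm.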
HT1080 IDH1KD tx: toxicity to HT-1080 IDH1 knockdown cells (counter line); HT-1080 IDH1 knockdown viability, ATP luminescence, 48 h; Potency, µM (top dose mostly 46.1 µM), hits mostly cytotoxic; hit rate 2% among 360,000; AID 686971
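In this qHTS, HT-1080 cells depleted of IDH1 are exposed for 48 h at 37 °C to compound titrations. Toxicity is scored from CellTiter-Glo luminescence, with DMSO as full viability and medium alone as none.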
IL1B secr inh: blocks inflammasome-driven IL-1 beta release; THP-1 LPS/ATP IL-1B secretion, AlphaLISA, 16 h; stronger effect = lower value; activity change, % at 57.5 µM; hit rate 4.7% among 360,000; AID 743279; in the data active = activity change below about -50%; inconclusive = mostly about -30% to -49%
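Secreted IL-1B measured by AlphaLISA bead assay after 16 h compound exposure of THP-1 cells; compounds (final up to 57.5 uM) added 1 h before LPS (250 ng/mL) and ATP (1.25 mM) stimulation; lower signal means less secretion.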
HT1080NT lethal: kills 2HG-producing HT-1080-NT fibrosarcoma cells. hit rate 1.6% among 360,000. HT-1080-NT fibrosarcoma viability, CellTiter-Glo ATP luminescence, 48 h. Potency, µM (top dose mostly 46.1 µM), usual class: cytotoxic;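 also: NT is the 2HG producing partner of a matched IDH1 knockdown line; nearly all actives have a fitted effect of over 55% in size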
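Read-out is CellTiter-Glo luminescence after 10 minutes at room temperature, following 48 hours' compound treatment of HT-1080-NT cells (750 cells/well, RPMI, 5% FBS, 37 degrees C).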
DT40 TDP1 CPT: DT40-hTDP1 cell growth loss with CPT | hit rate 12% among 420,000 | chicken DT40 Tdp1-/-;hTDP1 cells + 20 nM CPT, ATP luminescence, 48 h | Potency, µM (doses to about 46.2 µM), most hits filed as inhibitors; also: nearly all actives have a fitted effect of over 55% in size
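Cell growth measured by CellTiter-Glo luminescence after a minimum 48 h, 37 C compound exposure with 20 nM CPT in Tdp1-knockout DT40 cells stably expressing hTDP1, seeded 400/well; qHTS titration format.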
TDP1 cell noCPT: qHTS for Inhibitors of human tyrosyl-DNA phosphodiesterase 1 (TDP1): qHTS in cells in absence of CPT | DT40 Tdp1-/- hTDP1 cells, no CPT, ATP luminescence, 48 h | Potency, µM (series often up to 46.2 µM), most hits filed as inhibitors | hit rate 15% among 420,000 | AID 686978, 2013; also: nearly all actives have a fitted effect of over 55% in size
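Cells were dispensed at 400 per well, compounds added by pin tool, plates incubated ≥48 hr at 37 °C, then CellTiter-Glo added for 30 min at room temperature before luminescence reading. Line: DT40 Tdp1-/- complemented with hTDP1; camptothecin omitted.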
Hits are given with their value; i = inactive; ? = inconclusive; nt = no result given; [ ] = remark or other dose. Unless noted, calls follow the shape of the dose curve; as a rule, active = well fitted curve in the direction sought with a large enough effect; inconclusive = small, poorly fitted or top-dose-only effect, or another doubt; inactive = no such curve, though single readings can be large; an effect the other way counts as inactive or inconclusive.

SMILES	12-LOX inh	HT1080 IDH1KD tx	IL1B secr inh	HT1080NT lethal	DT40 TDP1 CPT	TDP1 cell noCPT
CCOC(=O)CC(=O)CSc1nc(-c2cccnc2)ccc1C#N	i	i	i	i	?	3.5µM
Cc1nc(Sc2ccc(Cl)cc2)c(C#N)c(C)c1[N+](=O)[O-]	i	?	nt	?	?	10µM
CC1(C(=O)NCc2ccc(F)c(F)c2)Cc2c(-c3cccc(C(F)(F)F)c3)ccnc2O1 (stereo unspecified)	i	?	i	?	16µM	16µM
CCCOc1cccc(C2C(C(=O)c3ccc(C)o3)=C(O)C(=O)N2c2nc(C)c(C(C)=O)s2)c1 (stereo unspecified)	1.3µM	i	i	i	?	23µM
CCn1ncc(N2CCCC(CC(=O)N3CCN(c4ccccc4)CC3)C2)cc1=O (stereo unspecified)	i	nt	nt	nt	nt	nt
COCCCNC(=O)c1ccccc1-c1ncc(-c2ccccc2F)o1	i	nt	nt	nt	nt	nt
CCCOc1ccccc1C(=O)Nc1nonc1CC	i	nt	nt	nt	nt	nt
CCC(=O)N1CCc2nn(Cc3ccccc3)c(=O)n2CC1	i	nt	nt	nt	nt	nt
COc1ccc(C2C(C(=O)c3ccc(C)o3)=C(O)C(=O)N2c2cc(C)on2)cc1OC (stereo unspecified)	?	i	i	i	i	i
O=C(NCc1ccco1)c1cc(-c2ccccc2)nc2ccccc12	i	i	i	i	i	?
CCCCC1CCC(C(=O)NC(C(=O)O)C(C)C)CC1 (stereo unspecified)	i	nt	nt	nt	nt	nt
CN(C)S(=O)(=O)c1ccc(N2CCCC2)c(C(=O)Nc2ccc(F)cc2F)c1	?	i	i	i	?	i
COc1cc(NC(=O)Nc2cccc(Cl)c2)c(OC)cc1NC(=O)CN1CCCCC1	i	21µM	i	?	16µM	?
CCCCCCCCC(=O)N/N=C/c1ccccn1	i	i	i	?	18µM	?
Cc1ccc(S(=O)(=O)CCSC(=N)N)cc1	i	?	-115	?	?	16µM
O=c1cc(N2CCN(c3ccc(F)cc3)CC2)[nH]c(=O)n1Cc1ccc(F)cc1	i	i	i	i	9.2µM	8.2µM
O=C(Nc1ccc(Cl)c(Cl)c1)Nc1ccccc1O	i	i	i	i	?	?
CCN(C1CCOCC1)C1CN(C(=O)c2ccoc2)C1	i	nt	nt	nt	nt	nt
CCCCOc1ccccc1C1CC(=O)Nc2cc(C)c(C)cc21 (stereo unspecified)	i	nt	nt	nt	15µM	18µM
O=C(Nc1ccc(NC(=O)c2cccs2)cc1)c1ccc2c(c1)OCCO2	i	i	i	i	i	i
CC(C)NCC(=O)C12CC3CC(CC(C3)C1)C2	i	i	i	i	i	i
CCC1CN(C(=O)N2CCC(C(=O)NCCC3=CCCCC3)CC2)c2cc(C)ccc2O1 (stereo unspecified)	i	nt	nt	nt	15µM	15µM
C=CCSc1cc(C)nc2c(-c3ccccc3)c(C)nn12	i	?	i	?	?	?
CC(=O)N1CCN(C(=O)C2CCNCC2)C[C@@H]1C(=O)N[C@@H](CC1CCCCC1)C(N)=O	i	nt	nt	nt	nt	nt
CC1CCCN(C(=S)Nc2ccc(Nc3ccccc3)cc2)C1 (stereo unspecified)	?	i	-86	i	10µM	9.2µM
SMILES	12-LOX inh	HT1080 IDH1KD tx	IL1B secr inh	HT1080NT lethal	DT40 TDP1 CPT	TDP1 cell noCPT
COc1cccc(Oc2c(C)oc3cc(OC(=O)N4CCOCC4)ccc3c2=O)c1	i	nt	nt	nt	nt	nt
CCc1cccc(NC(=O)C2CCCN2S(=O)(=O)c2ccc3nc(-c4ccccc4)[nH]c3c2)c1 (stereo unspecified)	i	nt	nt	nt	7.31µM	8.2µM
Cc1ccc(N2C(=O)c3cccc4c(Oc5ccccc5[N+](=O)[O-])ccc(c34)C2=O)c(C)c1	i	i	i	i	10µM	6.5µM
CCN(C(=O)COc1ccccc1)C1CCCCC1	i	i	i	i	21µM	?
CCc1nc(-c2ccc(OC3CCN(Cc4cc(F)ccc4F)C3)cc2)no1 (stereo unspecified)	i	nt	nt	nt	nt	nt
COc1ccc2nc(Nc3sc4c(c3C(N)=O)CCCC4)sc2c1	22.4µM	i	-100.0	i	16.4µM	?
Cc1ccc(S(=O)(=O)N(C)CC(=O)Nc2cccc3c2CCCC3)cc1	i	i	i	i	i	?
N#Cc1ccccc1Oc1ccc(OCc2ccccc2)cc1	i	nt	nt	nt	nt	nt
COc1ccc(C2c3ccc(O)cc3Oc3ncn(CCN4CCOCC4)c(=N)c32)cc1OC (stereo unspecified)	i	i	?	i	i	i
CCC(=O)N1CCc2cc(OC)c(OC)cc2C1COc1ccc2c(C)cc(=O)oc2c1 (stereo unspecified)	i	nt	nt	nt	i	i
Cc1nn(C)c(Cl)c1CN1CCOc2ccc(CN3CCC(Oc4cccnc4)CC3)cc2C1	i	nt	nt	nt	10µM	8.2µM
CCN1C(=O)/C(=C\c2ccc(-c3ccc([N+](=O)[O-])cc3OC)o2)SC1=Nc1cccc(C(=O)O)c1	?	i	i	i	i	i
COc1ccccc1NC(=O)C1=C(C)Nc2nc3ccccc3n2C1c1cccc(OC)c1OC (stereo unspecified)	i	nt	nt	nt	16µM	?
COc1cc(C(=O)Nc2ccc(-c3nc4cc(C)ccc4o3)c(O)c2)cc(OC)c1OC	i	i[9.24 µM]	nt	i	12µM	8.2µM
Cc1ccc(C)c(N2CCN(C(=O)c3cnn(C(C)(C)C)c3C3CCN(C(=O)OC(C)(C)C)CC3)CC2)c1	i	nt	nt	nt	18.4µM	?
CC1=C(C)CC2(SC1)C(=O)N(c1ccccc1)N=C2N (stereo unspecified)	i	i	i	i	7.3µM	21µM
Cc1ccccc1C(=O)N1CCC(C(=O)Nc2ccc(F)cc2)CC1	i	i	i	i	i	i
O=C(OCC(=O)N1CCCc2ccccc21)c1ccc2c(c1)S(=O)(=O)c1ccccc1C2=O	i	nt	nt	nt	nt	nt
CC(Sc1nc2cc(Cl)ccc2s1)C(=O)NCc1ccc2c(c1)OCO2 (stereo unspecified)	i	nt	nt	nt	nt	nt
